From PubChem
TDP1 cell noCPT = qHTS for Inhibitors of human tyrosyl-DNA phosphodiesterase 1 (TDP1): qHTS in cells in absence of CPT; 420,000 tested, 15% active; AID 686978, 2013; Potency, µM (highest dose often 46.2 µM), without a hit: at the highest dose activity change, negative = growth inhibition, hits mostly inhibitors; DT40 Tdp1-/- hTDP1 cells, no CPT, ATP luminescence, 48 h; also: potency is read from the fitted curve at half-maximal effect; nearly all actives have a fitted effect of over 55% in size
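Camptothecin absent (DMSO only). Human TDP1-complemented DT40 knockout cells, 400 cells/well, 37 °C for minimum 48 hr; ATP measured via CellTiter-Glo, 30 min dark incubation, luminescence.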
IL1B secr inh = inflammasome signaling inhibition, IL-1 beta readout; THP-1 LPS/ATP IL-1B secretion, AlphaLISA, 16 h; hits give low values; activity change, % at 57.5 µM; 360,000 tested, 4.7% active; AID 743279; in the data active = activity change below about -50%; inconclusive = mostly about -30% to -49%
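THP-1 cells pretreated 1 hr with compounds (up to 57.5 uM final), then stimulated with LPS (250 ng/mL final) plus ATP (1.25 mM final); secreted IL-1B measured by AlphaLISA after 16 hr, decreased signal indicating inhibition.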
DT40 TDP1 CPT = growth inhibition of DT40 Tdp1-/-;hTDP1 cells with camptothecin (screen for TDP1 inhibitors); chicken DT40 Tdp1-/-;hTDP1 cells + 20 nM CPT, ATP luminescence, 48 h; Potency, µM (titrated, usually from 46.2 µM), for inactives: at the highest dose activity change, negative = growth inhibition, most hits filed as inhibitors; AID 686979; 420,000 tested, 12% active; also: potency is read from the fitted curve at half-maximal effect; nearly all actives have a fitted effect of over 55% in size
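Chicken DT40 Tdp1-/- cells complemented with human TDP1, 400 cells/well, exposed to compounds plus 20 nM camptothecin for at least 48 h at 37 C; viability read as ATP content by CellTiter-Glo luminescence.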
HT1080-NT tox = kills 2HG-producing HT-1080-NT fibrosarcoma cells. HT-1080-NT fibrosarcoma viability, CellTiter-Glo ATP luminescence, 48 h. Potency, µM (top dose mostly 46.1 µM), for the others: top-dose activity, negative = less viability, usual class: cytotoxic. 360,000 tested, 1.6% active. AID 686970;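 also: NT is the 2HG producing partner of a matched IDH1 knockdown line; potency is read from the fitted curve at half-maximal effect; 0% = DMSO-treated cells and -100% = media-only wells without cells; nearly all actives have a fitted effect of over 55% in size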
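Viability by CellTiter-Glo luminescence after 48 h compound exposure at 37C of HT-1080-NT cells (750/well, RPMI, 5% FBS). % activity scaled between DMSO wells and medium-only wells, then curve-fitted and categorized by curve class.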
HT1080 IDH1KD tx = HT-1080 IDH1 knockdown cell toxicity (counter line); HT-1080 IDH1 knockdown viability, ATP luminescence, 48 h; Potency, µM (titrated, usually from 46.1 µM), for the others: at the highest dose activity, negative = toxicity, actives largely listed as cytotoxic; 360,000 tested, 2% active; AID 686971;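 also: potency is read from the fitted curve at half-maximal effect; 0% = DMSO wells and -100% = cell-free medium wells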
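IDH1KD HT-1080 cells, 750/well, RPMI + 5% FBS; compound pinned after 2 h settling; 48 h, 37 °C; CellTiter-Glo luminescence; % activity normalised to DMSO and no-cell wells; curves fitted, classed by r2 and efficacy.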
Numbers without * were called inactive; ? = inconclusive; . = no result given; [ ] = another dose, or the depositor's remark. Sampled rows, rich in hits. Any-hit rate of the full collection: about 19%. Unless noted, calls follow the shape of the dose curve; as a rule, active = well fitted curve in the direction sought with a large enough effect; inconclusive = small, poorly fitted or top-dose-only effect, or another doubt; inactive = no such curve, though single readings can be large; an effect the other way counts as inactive or inconclusive. Unless noted, % is scaled to controls: 0 for no effect and ±100 for the full control effect.

SMILES	TDP1 cell noCPT	IL1B secr inh	DT40 TDP1 CPT	HT1080-NT tox	HT1080 IDH1KD tx
CCCCn1c(N)c(C(=O)NCCN2CCOCC2)c2nc3ccccc3nc21	23µM*	-54*	15µM*	?	?
Cc1nn(Cc2ccccc2Cl)c(C)c1C(=O)NC1CCCc2ccccc21 (centres undefined)	-9%	24	-2%	0%	2%
CCC1(O)C(=O)OCc2c1cc1n(c2=O)Cc2cc3c(N)cccc3nc2-1 (centres undefined)	0.052µM*	-97*	0.21µM*	1.6µM*	0.65µM*
COCCNC(=O)c1c(NC(=O)c2ccco2)n(Cc2ccccc2)c2nc3ccccc3nc12	21µM*	-8	?	-19%	-9%
N#CC(O[C@@H]1OC(COC2OC(CO)C(O)C(O)[C@@H]2O)C(O)C(O)C1O)c1ccccc1 (some centres undefined)	-1%	.	-5%	.	.
Cn1c(=O)oc2cc(S(=O)(=O)NC3CCCCCCC3)ccc21	?	-4	-21%	-13%	-16%
CCc1ccc2c(CN3CC=C(c4ccccc4)CC3)cc(=O)oc2c1	16µM*	10	?	4%	0%
CSCCC(c1nnnn1-c1ccc2c(c1)OCCO2)N1CCC(n2c(=O)[nH]c3ccccc32)CC1 (centres undefined)	7.3µM*	?	7.3µM*	?	?
COC(=O)C1=C(c2cc3ccccc3o2)C[C@@H]2CC[C@H]1N2C	-19%	0	-20%	2%	-3%
COc1cc(C)cc(CN2CC=C(c3ccccc3)CC2)c1O	?	-13	16µM*	1%	-2%
CCN(CC)CCCOC(=O)C(OC(C)C)(c1ccccc1)c1ccccc1	18µM*	-56*	23µM*	?	?
CCOc1cc(-c2nc3c(C)cccn3c2NCC2CCCO2)ccc1O (centres undefined)	?	26	?	-5%	-5%
C=C1C=C(C(F)F)n2ncc(C(=O)NCc3ccccc3F)c2N1	11µM*	.	?	.	.
COC(=O)C1=C(c2cc3ccccc3s2)C[C@@H]2CC[C@H]1N2C(=O)NCc1ccc(C(F)(F)F)cc1	18µM*	-52*	?	?	?
O=c1c2ccccc2nc(-c2ccccc2Cl)n1-c1ccc(O)cc1	?	44	-10%	?	?
COC(=O)[C@@H]1[C@@H](C(=O)OC)C2(c3ccccc3-c3ccccc32)N(c2ccc(Cl)cc2)N1C#N	2.6µM*	-99*	2.6µM*	4.6µM*	5.8µM*
COc1ccccc1C1Nc2ccccc2-n2c(-c3ccccc3)c3c(=O)n(C)c(=O)n(C)c3c21 (centres undefined)	6.5µM*	.	-102%	.	.
Cc1nn(Cc2ccccc2)c(C)c1C(=O)NCc1ccccc1F	-20%	-23	-3%	15%	15%
C=C1C(=O)O[C@@H]2C[C@@H](C)[C@H]3C=CC(=O)[C@]3(O)C[C@@H]12	4.6µM*	-99*	4.6µM*	-19%	-16%
CN1C(=O)C(=Cc2ccc(N3CCCCCC3)o2)C(=O)N(C)C1=S	23µM*	-26	?	-2%	1%
Cc1ccc(-n2c(=O)[nH]c3ccccc3c2=O)cc1[N+](=O)[O-]	-27%	0	?	16%	28%
OCC(O)Cc1ccc2c(c1)OCO2 (centres undefined)	-18%	.	-2%	.	.
CC(C)c1ccc2c(c1)C(N1CCNCC1)Cc1ccc(F)cc1S2 (centres undefined)	26µM*	-97*	?	-8%	?
CC(C)(O)[C@H]1O[C@H]2CC[C@@]3(C)[C@@](O)(CC[C@H]4Cc5c([nH]c6ccccc56)[C@@]43C)C2=CC1=O	?	-4	?	?	?
CCOCCOC(C)=O	0%[92.5 µM]	.	6%[92.5 µM]	.	.
SMILES	TDP1 cell noCPT	IL1B secr inh	DT40 TDP1 CPT	HT1080-NT tox	HT1080 IDH1KD tx
COc1ccc(OCC(=O)N2CCN(Cc3cc(=O)n4nc(-c5ccc(OC)cc5)sc4n3)CC2)cc1	21µM*	.	15µM*	.	.
O=S(=O)(c1ccccc1)N1Cc2ccccc2-n2nncc2C1	21µM*	3	?	2%	-1%
S=C=Nc1ccccn1	?	21	-24%	25%	12%
O=C(NCCN1CCOCC1)c1ccc(Cl)nc1Cl	-2%	-9	-8%	-7%	-2%
COc1ccc(-c2ccc3n2Cc2cnnn2-c2ccccc2-3)cc1	?	-9	?	-6%	-2%
Cc1ccc(NC(=O)CN2C(=O)CN=C(c3ccccc3)c3ccccc32)cc1Cl	?	.	23µM*	.	.
O=c1[nH]c(CN2CC=C(c3ccccc3)CC2)nc2cc(C(F)(F)F)ccc12	?	25	?	-7%	-1%
CC(Cc1ccccc1)N1Cc2ccccc2C1 (centres undefined)	-22%	-4	4%	10%	-4%
CCOP(=O)(OCC)C(NC(=O)c1ccc(C)cc1)=C(Cl)Cl	-3%	26	2%	0%	12%
COc1cccc2c1C13CC[N+]4(CC5CC5)CO[C@]1(CCC(=O)C3)C4C2	-12%	.	3%	.	.
Cc1cccc(-n2c(/C=C/c3cn(C)c4ccccc34)nc3ccccc3c2=O)c1	9.2µM*	.	6.5µM*	.	.
Cc1[nH]n(-c2ccccc2)c(=O)c1C(C[N+](=O)[O-])c1ccccc1Cl (centres undefined)	29µM*	14	21µM*	-9%	-6%
OC[C@@H](O)[C@H]1O[C@@H]2O[C@H](C(Cl)(Cl)Cl)O[C@@H]2[C@H]1O	0%	.	6%	.	.
O=P(C(=Nc1ccc(Cl)cc1)N1CCOCC1)(N1CCOCC1)N1CCOCC1	-7%	3	-10%	5%	10%
CCN1CCN(Cc2cc3c(cc2[N+](=O)[O-])OCO3)CC1	-23%	1	-1%	0%	1%
Cc1cccc(CN2CCCC(C(=O)c3ccc(C(F)(F)F)cc3)C2)n1 (centres undefined)	18µM*	17	?	0%	?
O=C(CCl)c1ccc(Cl)cc1Cl	14µM*	.	22µM*	.	.
CCC(C(=O)Nc1ccccc1C(=O)OC)n1nc(C)c2c(C)n(-c3ccc(C)cc3)nc2c1=O (centres undefined)	12µM*	.	7.3µM*	.	.
CCOC(=O)C1(c2ccccc2)CCN(CCC(=O)Nc2ccc(F)cc2)CC1	?	-21	?	-8%	-5%
CC(C)(C)CC(C)(C)c1ccc(O)cc1	22µM*	.	14µM*	.	.
